A selection: hits, their analogues and other compounds. The true share with any hit is near 6.7%.
Pf Dd2 growth = P. falciparum Dd2 growth inhibition; SYBR Green, 72 h; active compounds read low; activity change, % at 10 µM; hit rate 2.3% among 94,000; AID 1159554; in the data active = activity change below about -80%; inconclusive = no clear call, values can overlap the other calls
Tcruzi prolif = inhibitors of T. cruzi proliferation | T. cruzi beta-gal in NIH3T3, GalScreen luminescence, 90 h | inhibition, % at 8.34 µM | hit rate 5.9% among 77,000;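 active = mean inhibition above about 93%, with at least 55% of replicates each passing it, limit read from the data, passing the limit was not always enough; inconclusive = only one of those two conditions holds; inactive = neither condition holds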
C diff HTS = inhibitors of Clostridium difficile growth. Clostridium difficile clinical isolate growth, OD600, 24 h; active compounds read low. growth activity, negative = inhibition, % at 16 µg/mL (by protocol). hit rate 0.25% among 86,000;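 active = mean growth activity at or below -80% and every replicate also at or below -80%; inconclusive = mean at or below -80% but some replicate above -80%; inactive = mean growth activity above -80%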
Each line names hits and unclear results; the compound was inactive in the other large screens.

COc1cc(CN2CC3(CN(C(=O)c4ccc5c(c4)OCO5)C3)c3c(n(C)c4cc(OC)ccc34)[C@@H]2CO)cc(OC)c1	none (no result: Tcruzi prolif)
C/C=C/c1ccc([C@H]2[C@@H](C#N)N(C(=O)NC3CCCC3)[C@@H]2CO)cc1	Pf Dd2 growth -83.7
Cc1ccc(S(=O)(=O)Nc2ccc3c(c2)C(=O)N([C@@H](C)CO)C[C@H](C)[C@@H](CN(C)Cc2ccc(C(=O)Nc4ccccc4N)cc2)OCCCC[C@@H](C)O3)cc1	Pf Dd2 growth -92.0 (no result: Tcruzi prolif)
C[C@H](CO)N1C[C@H](C)[C@H](CN(C)S(=O)(=O)c2ccc(C#N)cc2)OCc2ccccc2-c2c(n(C)c3ccccc23)C1=O	Pf Dd2 growth -88 (no result: C diff HTS)
OC[C@H]1[C@H](c2ccc(-c3cccc(F)c3)cc2)[C@H]2CN(CCC(F)(F)F)CCCCN21	none
COCc1cn(CC[C@H]2CC[C@@H](NC(=O)Nc3ccc(F)cc3)[C@@H](CO)O2)nn1	none
O=S(=O)(N[C@@H]1CC[C@@H](CCn2cc(-c3cccc(F)c3)nn2)O[C@H]1CO)c1ccc(Cl)cc1	none (no result: C diff HTS)
COc1ccc(C#Cc2ccc3c(c2)O[C@@H](CN(C)C(=O)c2ccccn2)[C@H](C)CN([C@@H](C)CO)S3(=O)=O)cc1	none (no result: Tcruzi prolif)
N#C[C@H]1[C@H](c2ccc(C#Cc3ccccc3F)cc2)[C@@H](CO)N1C(=O)C1CCCC1	Pf Dd2 growth -87 (no result: Tcruzi prolif)
O=C(C[C@@H]1C[C@@H]2c3cc(NC(=O)NC4CCCC4)ccc3O[C@@H]2[C@H](CO)O1)NCc1ccc2c(c1)OCO2	none (no result: Tcruzi prolif)
CO[C@H]1CN(C)C(=O)c2ccc(NC(=O)NC(C)C)cc2OC[C@H](C)N(Cc2ccccc2)C[C@H]1C	none (no result: C diff HTS)
O=C(C[C@@H]1CC[C@@H]2[C@H](COC[C@H](O)CN2C(=O)C2CC2)O1)NCc1ccccc1Cl	none
C[C@@H]1CN([C@@H](C)CO)S(=O)(=O)c2ccc(C#Cc3ccccc3)cc2O[C@H]1CN(C)C(=O)C1CC1	Pf Dd2 growth -89
O=C(C[C@@H]1C=C[C@H](NC(=O)c2ccccc2)[C@@H](CO)O1)NCCc1ccncc1	none
CC(C)C#Cc1cnc2c(c1)C(=O)N([C@@H](C)CO)C[C@@H](C)[C@H](CN(C)Cc1ccccn1)O2	none (no result: Tcruzi prolif)
C/C=C/c1ccc([C@H]2[C@@H](CO)N(CC3CCCC3)[C@@H]2CNC(=O)NC(C)C)cc1	Pf Dd2 growth -94 (no result: Tcruzi prolif)
C[C@H]1CN([C@@H](C)CO)C(=O)c2c(c3ccccc3n2C)-c2ccccc2CO[C@H]1CN(C)S(=O)(=O)c1ccc(F)cc1	Pf Dd2 growth -87 (no result: C diff HTS)
Cc1ccccc1-c1ccc([C@H]2[C@@H](CO)N3CCCCN(C(=O)Nc4cccc(F)c4)C[C@@H]23)cc1	none
O=C(N[C@@H]1CC[C@H](CC(=O)N2CCOCC2)O[C@@H]1CO)c1ccccn1	none
N#Cc1cccc(-c2ccc([C@H]3[C@@H](CO)N4CCCCN(C(=O)Nc5cccc(F)c5)C[C@H]34)cc2)c1	none
COc1ccc(S(=O)(=O)Nc2ccc3c(c2)C(=O)N([C@@H](C)CO)C[C@@H](C)[C@@H](CN(C)C(=O)CCCN(C)C)OCCCC[C@H](C)O3)cc1	none
C[C@H](CO)N1C[C@H](C)[C@@H](CN(C)C)Oc2ccc(NC(=O)Nc3cccc4ccccc34)cc2CC1=O	none (no result: Tcruzi prolif)
CCC(=O)N(C)C[C@H]1Oc2cc(C#Cc3ccccc3)ccc2S(=O)(=O)N([C@@H](C)CO)C[C@@H]1C	Pf Dd2 growth -83 (no result: Tcruzi prolif)
CC(C)NC(=O)N1[C@H](C#N)[C@H](c2ccccc2-c2ccc(F)cc2)[C@@H]1CO	Pf Dd2 growth -89.8 (no result: Tcruzi prolif)
N#C[C@H]1[C@@H](c2ccc(-c3ccc(F)cc3)cc2)[C@@H](CO)N1C(=O)Cc1ccccc1	none
C[C@@H]1CN([C@H](C)CO)C(=O)c2c(c3ccccc3n2C)-c2ccccc2CO[C@@H]1CN(C)S(=O)(=O)c1ccc(Cl)cc1	Pf Dd2 growth -81 (no result: C diff HTS)
COc1ccccc1-c1cnc2c(c1)C(=O)N([C@H](C)CO)C[C@@H](C)[C@H](CN(C)C(C)=O)O2	none
O=C(C[C@@H]1C[C@H]2c3cc(NS(=O)(=O)c4ccccc4)ccc3O[C@H]2[C@@H](CO)O1)N1CCOCC1	none
C[C@@H]1CCCCO[C@H](CN(C)Cc2ccc(C(=O)Nc3ccccc3N)cc2)[C@@H](C)CN([C@H](C)CO)C(=O)c2cc(NS(=O)(=O)c3ccc(F)cc3)ccc2O1	Pf Dd2 growth inconclusive
C[C@H]1CN([C@@H](C)CO)C(=O)c2cc(NC(=O)NC3CCCCC3)ccc2O[C@@H]1CN(C)Cc1ccncc1	none
CN(C)CCCNC(=O)[C@@H]1[C@@H](CO)[C@@H]2Cn3c(ccc(-c4cccc(C(=O)N(C)C)c4)c3=O)[C@H]1N2	none
N#C[C@@H]1[C@@H](c2ccc(-c3ccccc3)cc2)[C@@H](CO)N1C(=O)Cc1ccncc1	none
CO[C@@H]1CN(C)C(=O)c2cc(NC(C)=O)ccc2OC[C@H](C)N(Cc2ccncc2)C[C@H]1C	none (no result: C diff HTS)
C[C@@H]1CN([C@@H](C)CO)C(=O)c2cc(-c3cncnc3)cnc2O[C@@H]1CN(C)C(=O)Cc1cccnc1	none
OC[C@H]1[C@@H](c2ccc(C3=CCCC3)cc2)[C@@H]2CN(CCC(F)(F)F)CCCCN12	none
Cc1ccc(-c2ccc([C@H]3[C@@H](CO)N4C(=O)CN(C(=O)c5ccncc5)C[C@H]34)cc2)cc1	none (no result: Tcruzi prolif)
CCC(=O)N1CC2(CN(C(=O)Nc3ccc(F)cc3)C2)c2c([nH]c3cc(OC)ccc23)[C@@H]1CO	Pf Dd2 growth -84 (no result: Tcruzi prolif)
Cc1noc(C)c1S(=O)(=O)Nc1ccc2c(c1)C(=O)N([C@H](C)CO)C[C@H](C)[C@@H](CN(C)C(=O)Nc1ccccc1)OCCCC[C@H](C)O2	none
CCC(=O)Nc1ccc2c(c1)OC[C@H](C)N(Cc1ccccn1)C[C@@H](C)[C@@H](OC)CN(C)C2=O	none (no result: C diff HTS)
COCC(=O)N1CCCCN2[C@@H](CO)[C@@H](c3ccc(-c4ccccc4)cc3)[C@@H]2C1	none
C[C@@H]1CCCCO[C@@H](CN(C)C(=O)Nc2ccc3c(c2)OCO3)[C@@H](C)CN([C@H](C)CO)C(=O)c2cc(NS(=O)(=O)c3ccc(Cl)cc3)ccc2O1	none
C[C@H]1CN([C@@H](C)CO)S(=O)(=O)c2ccc(-c3ccc(C#N)cc3)cc2O[C@H]1CN(C)CC1CC1	Pf Dd2 growth -91
C[C@H](CO)N1C[C@H](C)[C@@H](CN(C)C(=O)Nc2cccc3ccccc23)Oc2ccc(NC(=O)Nc3ccc(C(F)(F)F)cc3)cc2CC1=O	Pf Dd2 growth -85
CCCC(=O)Nc1ccc2c(c1)OC[C@@H](C)N(Cc1ccc(F)cc1)C[C@@H](C)[C@@H](OC)CN(C)C2=O	Tcruzi prolif inconclusive (no result: C diff HTS)
C[C@@H]1CN([C@H](C)CO)S(=O)(=O)c2ccc(C#Cc3ccncc3)cc2O[C@@H]1CN(C)C(=O)C1CC1	none (no result: C diff HTS)
Cc1noc(C)c1S(=O)(=O)Nc1ccc2c(c1)C(=O)N([C@H](C)CO)C[C@@H](C)[C@@H](CN(C)C(=O)Nc1ccccc1)OCCCC[C@@H](C)O2	Pf Dd2 growth -83.8
C[C@@H]1CCCCO[C@H](CN(C)Cc2ccc(C(F)(F)F)cc2)[C@@H](C)CN([C@@H](C)CO)C(=O)c2cc(NC(=O)Nc3ccc(F)cc3)ccc2O1	none (no result: C diff HTS)

Screens: PubChem, Broad Institute
